Shown are actives, neighbours in structure and some others; about 3.2% of the full set was active somewhere.
PHOSPHO1 block: PubChem AID 1565. Phosphoethanolamine/phosphocholine phosphatase (Homo sapiens), Q8TCT1. recombinant PHOSPHO1, absorbance phosphatase assay. inhibition, % at 13.3 µM. 1.1% of 290,000 active; in the data active = inhibition above about 60%
ANO1 activ: TMEM16A chloride channel activators or potentiators, primary screen, cell-based, HTS | HEK293 TMEM16A/YFP-H148Q/I152L, iodide quench fluorescence; active compounds read low | B-score at 10 µM | 0.3% of 340,000 active;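 active = fluorescence-ratio B-score plate-corrected deviation score at least 3 library SD below zero, with starting fluorescence score within 5 deviations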;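 note: channel opened by trigger with iodide after compound preincubation; score built on the fluorescence ratio of max minus min over baseline; more negative score means more quench and so TMEM16A activation or potentiation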
TMEM16A inh: TMEM16A chloride channel inhibitors, primary screen, cell-based, HTS. Anoctamin-1 (Mus musculus), Q8BHY3. HEK293 TMEM16A/YFP iodide influx fluorescence, ionomycin. normalized B-score (activity score, 25-100; higher = stronger inhibition) at 10 µM. 1.2% of 310,000 active. AID 588511, 2011;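 active = ratio plate-corrected score three or more library SD toward inhibition, starting fluorescence score within five deviations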;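 note: score derived from kinetic fluorescence span divided by baseline fluorescence per well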
CHT allo act: CHT positive allosteric modulators, primary screen, cell-based, membrane potential dye, choline EC20. High affinity choline transporter 1 (Homo sapiens), Q9GZV3. CHT-expressing cells; active compounds read high; LV-AA mutant CHT in HEK293 cells. B-score at 10 µM. 0.49% of 310,000 active;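 active = initial fluorescence not abnormally high and integrated response B-score, plate-corrected, over 3 SD above library mean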
Target sequence (Q9GZV3 whole entry, looked up): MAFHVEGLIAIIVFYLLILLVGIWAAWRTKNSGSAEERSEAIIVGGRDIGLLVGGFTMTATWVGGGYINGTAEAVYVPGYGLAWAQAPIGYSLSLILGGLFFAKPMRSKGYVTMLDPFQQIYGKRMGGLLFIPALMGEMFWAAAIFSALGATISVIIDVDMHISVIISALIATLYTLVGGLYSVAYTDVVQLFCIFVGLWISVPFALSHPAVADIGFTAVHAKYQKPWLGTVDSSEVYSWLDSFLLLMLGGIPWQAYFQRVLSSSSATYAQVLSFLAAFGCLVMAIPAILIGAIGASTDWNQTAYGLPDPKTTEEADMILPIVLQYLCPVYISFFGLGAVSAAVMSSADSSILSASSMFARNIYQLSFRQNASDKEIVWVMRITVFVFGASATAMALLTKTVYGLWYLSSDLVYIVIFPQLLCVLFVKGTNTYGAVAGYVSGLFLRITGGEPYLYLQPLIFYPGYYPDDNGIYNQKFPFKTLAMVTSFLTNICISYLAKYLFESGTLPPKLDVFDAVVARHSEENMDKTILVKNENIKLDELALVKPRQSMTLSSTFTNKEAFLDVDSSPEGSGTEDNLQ
CHT block: inhibitors of human choline transporter CHT | 0.86% of 310,000 active | B-score at 10 µM | High affinity choline transporter 1 (Homo sapiens), Q9GZV3 | CHT-expressing cells, membrane potential dye, choline response; active compounds read low;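 active = B-score over 3 SD under the library average, and starting fluorescence ratio not unusually high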;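 note: choline stimulus applied at its EC90 after an EC20 pre-addition; B-score computed on integrated fluorescence ratio after choline addition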
HDAC3 inhib: HDAC3 deacetylase inhibitors, primary screen, biochemical, fluorescence, cell-free homogeneous; Histone deacetylase 3 (Homo sapiens), O15379; AID 2718, 2010; recombinant HDAC3, fluorogenic peptide/trypsin coupled; inhibition, % at 8.3 µM; 0.15% of 320,000 active; in the data active = inhibition above about 26%, passing the limit was not always enough; inconclusive = no clear call, values can overlap the other calls
CHT act confirm: CHT activators, confirmation, cell-based, membrane potential dye, duplicate; shares compounds with CHT allo act; CHT-expressing cells, membrane potential dye fluorescence (FDSS); % of choline EC20–EC90 response window; HEK293 expressing CHT LV-AA mutant; choline added at its EC20; activation, % at 10 µM; 91% of 2,500 active;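 active = primary screen active, with duplicate mean activation above negative control mean plus 3 SD, cut at about 11% in these data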
HEK293 MP dye: membrane potential response in parental HEK293 cells, counter-screen for CHT activator project, cell-based, membrane potential dye | shares compounds with CHT allo act | membrane potential dye fluorescence (FDSS); measured after EC20 choline addition | ratio readout change at 10 µM, hits read low | 62% of 2,500 active;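 active = duplicate-averaged ratio beyond 3 SD from buffer wells, up or down, though filed actives are nearly all decreases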
Hits are given with their value.

Results for O=C(NCC1CCCO1)c1cc(S(=O)(=O)N2CCCCC2)ccc1Cl (centres undefined) ?
ANO1 activ: inactive; HDAC3 inhib: inactive

How did Cc1ccc2c(c1)c1c3n2CCN(CC(O)CNC(C)C)C3CCC1 (centres undefined) do in these assays?
PHOSPHO1 block: inactive; ANO1 activ: inactive; TMEM16A inh: inactive; CHT allo act: inactive; CHT block: inactive; HDAC3 inhib: inactive; CHT act confirm: 17.4; HEK293 MP dye: -31

How did O=C(NCc1ccccc1)c1ccc(Cn2cc(C(F)(F)F)ccc2=O)cc1 do in these assays?
PHOSPHO1 block: inactive; ANO1 activ: inactive; TMEM16A inh: inactive; CHT allo act: inactive; CHT block: inactive; HDAC3 inhib: inactive

How did CC1C(=O)C(C)C(c2ccccc2)N(N=O)C1c1ccccc1 (centres undefined) do in these assays?
ANO1 activ: inactive

How did CC(C)(C)OC(=O)NCc1ccc(CNC(=O)c2nc[nH]c2C(=O)N2CCN(c3ccccc3)CC2)cc1 do in these assays?
ANO1 activ: inactive; HDAC3 inhib: inactive

Results for COCCNc1nnc(SCC(=O)Nc2nnc(-c3ccccc3)o2)s1 ?
ANO1 activ: inactive; TMEM16A inh: inactive; CHT allo act: 6.6; CHT block: inactive; HDAC3 inhib: inactive; CHT act confirm: inactive; HEK293 MP dye: inactive

What do the screens show for `Cc1cc(NCCCN2CCOCC2)n2nc(C)c(-c3ccccc3)c2n1`?
PHOSPHO1 block: inactive; ANO1 activ: inactive; TMEM16A inh: inactive; CHT allo act: 9.7; CHT block: inactive; HDAC3 inhib: inactive; CHT act confirm: 45; HEK293 MP dye: -57

How did O=C(NC(=S)Nc1ccccc1O)c1ccc(-c2ccc(Cl)cc2)o1 do in these assays?
PHOSPHO1 block: inactive; ANO1 activ: inactive; TMEM16A inh: inactive; CHT allo act: inactive; CHT block: inactive; HDAC3 inhib: inactive

Results for CCN1CCN(c2c(Cl)cccc2NC(=O)c2ccc([N+](=O)[O-])cc2)CC1 ?
PHOSPHO1 block: inactive; ANO1 activ: inactive; TMEM16A inh: inactive; CHT allo act: 11.7; CHT block: inactive; HDAC3 inhib: inactive; CHT act confirm: 53.3; HEK293 MP dye: -66.8

Results for COc1cc(NC(=O)Cc2ccc([N+](=O)[O-])cc2)c(C(=O)O)cc1OC ?
PHOSPHO1 block: inactive; ANO1 activ: inactive; TMEM16A inh: inactive; CHT allo act: inactive; CHT block: inactive; HDAC3 inhib: inactive

What do the screens show for `O=C(NC1CCCC1)C(c1ccc(F)cc1)N(Cc1ccc(F)cc1)C(=O)c1ccn[nH]1` (centres undefined)?
PHOSPHO1 block: inactive; ANO1 activ: inactive; TMEM16A inh: inactive; CHT allo act: inactive; CHT block: inactive; HDAC3 inhib: inactive; CHT act confirm: 25.4; HEK293 MP dye: inactive

How did Cc1ccc(Oc2ncccc2/C=N/OCc2ccc(Cl)cc2Cl)cc1 do in these assays?
PHOSPHO1 block: inactive; ANO1 activ: inactive; TMEM16A inh: inactive; CHT allo act: inactive; CHT block: inactive; HDAC3 inhib: inactive

What do the screens show for `CC[n+]1c(C)sc2cc(OC)ccc21`?
PHOSPHO1 block: inactive; ANO1 activ: inactive; TMEM16A inh: inactive; CHT allo act: inactive; CHT block: inactive; HDAC3 inhib: inactive; CHT act confirm: 29; HEK293 MP dye: -62

Results for Clc1ccc(-c2c[n+](Cc3cccc(Cl)c3)c3n2CCC3)cc1 ?
PHOSPHO1 block: inactive; ANO1 activ: inactive; TMEM16A inh: inactive; CHT allo act: 8.14; CHT block: inactive; HDAC3 inhib: inactive; CHT act confirm: 69.4; HEK293 MP dye: -53.7

Results for COc1ccccc1CN(C)C(=O)C(c1ccccc1)c1ccccc1 ?
PHOSPHO1 block: inactive; ANO1 activ: inactive; TMEM16A inh: inactive; CHT allo act: 11; CHT block: inactive; HDAC3 inhib: inactive; CHT act confirm: 30.1; HEK293 MP dye: inactive

Results for COc1nc(Nc2nc3ccccc3c(=O)[nH]2)nc2ccc(C)cc12 ?
PHOSPHO1 block: inactive; ANO1 activ: inactive; TMEM16A inh: inactive; CHT allo act: inactive; CHT block: inactive; HDAC3 inhib: inactive

What do the screens show for `Cc1ccccc1NC(=O)CN1C(=O)S/C(=C\c2cccn2-c2cccc(C(=O)O)c2)C1=O`?
PHOSPHO1 block: inactive; ANO1 activ: inactive; TMEM16A inh: inactive; CHT allo act: inactive; CHT block: inactive; HDAC3 inhib: inactive

Results for C=CCC[C@@H](Cc1ccc(F)cc1)C(=O)OC[C@@H]1CCCN1C(=O)[C@H](CC=C)CC(=O)N[C@H](CO)Cc1ccccc1 ?
ANO1 activ: inactive; HDAC3 inhib: inactive

How did C#CCOCCOCCOCCNc1nc(N2CCN(C(=O)[C@H](CCCCN)n3cc([C@@H](N)CC(C)C)nn3)CC2)nc(N2CCN(C(=O)[C@H](CCCCN)n3cc([C@@H](N)CC(C)C)nn3)CC2)n1 do in these assays?
PHOSPHO1 block: inactive; ANO1 activ: inactive; TMEM16A inh: inactive; CHT allo act: inactive; CHT block: inactive; HDAC3 inhib: inactive; CHT act confirm: 55.9; HEK293 MP dye: -39.3

Results for CCOc1ccc(N=Nc2c(=O)[nH]n3c(=O)c4c([nH]c23)CCCC4)cc1 ?
PHOSPHO1 block: inactive; ANO1 activ: inactive; TMEM16A inh: inactive; CHT allo act: inactive; CHT block: inactive; HDAC3 inhib: inactive

How did CCC(=O)c1ccc2c(c1)N(CCCN(C)C)c1ccccc1S2 do in these assays?
ANO1 activ: inactive; TMEM16A inh: inactive; CHT allo act: 9.09; CHT block: inactive; HDAC3 inhib: inactive; CHT act confirm: 28.6; HEK293 MP dye: -44.5

How did Cc1nc2ccc(NC(=O)c3ccccc3)cc2s1 do in these assays?
PHOSPHO1 block: inactive; ANO1 activ: inactive; TMEM16A inh: inactive; CHT allo act: inactive; CHT block: inactive; HDAC3 inhib: inactive

Screening results deposited in PubChem BioAssay by several laboratories.
